In PubChem BioAssay (NCATS):
Inconclusive results are not listed. Unless noted, calls come from the whole dose curve; as a rule, active = well fitted curve in either direction with a large enough effect (not every such curve was filed as active); inconclusive = small, poorly fitted or top-dose-only effect, or another doubt; inactive = flat fitted curve, though single readings scatter.

Columns and labels:
[1] = AP1 Signaling Pathway (AID 357); conditions: ME-180 AP-1-bla reporter, EGF-induced, beta-lactamase ratio, 5 h; at 17.2 µM (top of the series) unless noted;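 note: ME-180 reporter cells stimulated with EGF at its EC50 level; % is set by controls: 0 for no effect and ±100 for the full control effect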
Outline: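 Cells are seeded overnight, exposed to compound titrations and an EC50 level of EGF for 5 hours at 37 °C, then loaded with CCF4 dye for 2.5 hours. Beta-lactamase activity under the AP-1 element is read as a blue/green ratio.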

[2] = NFAT Signaling Pathway (AID 444); conditions: Jurkat NFAT-bla M1, carbachol, beta-lactamase ratio, 5 h; at 17.2 µM (top of the series) unless noted;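 note: carbachol stimulus at about its EC50 of 1 µM final; % is set by controls: 0 for no effect and ±100 for the full control effect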
Outline: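 Jurkat cells carrying an NFAT-driven β-lactamase reporter and co-transfected muscarinic M1 receptor were treated with compound plus carbachol (1 uM final, an EC50 level) for 5 h at 37 °C. CCF4 loading followed for 1 h at RT; 460/530 nm ratio gave %activity.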

[3] = Stat Signaling Pathway (AID 446); conditions: ME-180 SIE beta-lactamase reporter, IL-6 stimulated, 5 h; at 17.2 µM (top of the series) unless noted;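 note: ME-180 cervical cancer cells given 40 pM IL-6 alongside compound; SIE-controlled beta-lactamase reporter measured as 460/530 nm FRET emission ratio; % is set by controls: 0 for no effect and ±100 for the full control effect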
Outline: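 Reporter line: ME-180 cervical carcinoma, SIE-beta-lactamase. Treatment: compound with 40 pM IL-6, 5 hrs, 37 C, in low-serum OPTI-MEM with 10 mM HEPES pH 7.3. Detection: 460/530 nm fluorescence.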

[4] = target: Glucocorticoid receptor (Homo sapiens) (UniProt P04150); experiment: GR-GFP Redistribution (AID 450;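 active = compounds whose dose series gives a full or clear partial fitted curve of increased nuclear translocation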; note: potency is the fitted concentration of half-maximal effect); conditions: U2OS GR-GFP nuclear translocation, laser cytometry, 2 h; series mostly up to 20.6 µM
Sequence of Glucocorticoid receptor (Homo sapiens) (P04150 whole entry, looked up): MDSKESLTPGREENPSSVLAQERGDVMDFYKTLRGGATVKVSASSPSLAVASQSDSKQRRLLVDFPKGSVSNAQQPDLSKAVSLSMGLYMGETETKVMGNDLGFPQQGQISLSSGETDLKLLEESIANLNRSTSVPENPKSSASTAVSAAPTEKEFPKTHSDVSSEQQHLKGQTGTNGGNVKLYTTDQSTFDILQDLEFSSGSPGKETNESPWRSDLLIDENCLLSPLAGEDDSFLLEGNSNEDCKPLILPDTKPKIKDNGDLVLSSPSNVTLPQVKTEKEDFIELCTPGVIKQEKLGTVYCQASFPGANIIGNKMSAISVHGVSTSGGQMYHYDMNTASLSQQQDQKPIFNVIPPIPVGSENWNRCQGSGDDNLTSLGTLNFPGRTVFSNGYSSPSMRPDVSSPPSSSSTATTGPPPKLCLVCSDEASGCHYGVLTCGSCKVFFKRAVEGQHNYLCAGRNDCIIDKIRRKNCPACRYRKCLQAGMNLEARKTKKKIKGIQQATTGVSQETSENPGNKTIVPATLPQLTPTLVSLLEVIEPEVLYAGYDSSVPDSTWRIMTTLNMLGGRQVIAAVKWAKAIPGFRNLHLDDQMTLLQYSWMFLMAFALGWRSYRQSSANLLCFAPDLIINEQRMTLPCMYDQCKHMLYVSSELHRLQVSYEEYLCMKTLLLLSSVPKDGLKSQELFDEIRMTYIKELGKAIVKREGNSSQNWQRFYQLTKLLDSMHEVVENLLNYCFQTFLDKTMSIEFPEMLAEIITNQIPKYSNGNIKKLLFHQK

Cn1c(=O)c2c(nc(N3CCN(Cc4ccccc4)CC3)n2CC(=O)c2ccccc2)n(C)c1=O
inactive: activity change, negative = inhibition [1] -9.66% | activity change, negative = inhibition [2] -8.82% | activity, negative = inhibition [3] 0.621% | Potency [4] > 20.6 µM

COc1ccc(C(=O)Nc2ccccc2N2CCOCC2)cc1Br
inactive: activity change, negative = inhibition [1] -21.1% | activity change, negative = inhibition [2] 9.59% | activity, negative = inhibition [3] -8.26% | Potency [4] > 20.6 µM

N#C/C(C(=O)NCc1ccco1)=C1/SC(Cc2ccc(F)cc2)C(=O)N1c1ccccc1 (stereo not given)
inactive: activity change, negative = inhibition [1] 1.52% | activity change, negative = inhibition [2] -9.67% | activity, negative = inhibition [3] -22.9% | Potency [4] > 20.6 µM

Cc1cc(=O)oc(C)c1C(=O)Nc1ccc2nsnc2c1
inactive: activity change, negative = inhibition [1] 6.72% | activity change, negative = inhibition [2] -6.31% | activity, negative = inhibition [3] 8.13% | Potency [4] > 20.6 µM

O=C(O)CCCC(=O)N1CCN(C(c2ccccc2)c2ccccc2)CC1
inactive: activity change, negative = inhibition [1] 1.43% | activity change, negative = inhibition [2] 7.29% | activity, negative = inhibition [3] 0.344% | Potency [4] > 20.6 µM

Cc1cc(=O)n2[nH]c(N3C(=O)CCC3=O)nc2n1
inactive: activity change, negative = inhibition [1] 5.03% | activity change, negative = inhibition [2] -4.69% | activity, negative = inhibition [3] 11.6% | Potency [4] > 20.6 µM

CCOc1cccc(NC(=O)C2CC(=O)NC(=Nc3ccccc3)S2)c1 (stereo not given)
inactive: activity change, negative = inhibition [1] -5.62% | activity change, negative = inhibition [2] 6.96% | activity, negative = inhibition [3] -16.5% | Potency [4] > 20.6 µM

O=C1CCC(=O)N1CNc1ccccn1
inactive: activity change, negative = inhibition [1] 10.7% | activity change, negative = inhibition [2] -7.64% | activity, negative = inhibition [3] 15.6% | Potency [4] > 20.6 µM

O=c1c(F)cn(C2CCCO2)c(=O)n1Cc1ccccc1Cl (stereo not given)
inactive: activity change, negative = inhibition [1] 0.0939% | activity change, negative = inhibition [2] -19.1% | activity, negative = inhibition [3] 11.6% | Potency [4] > 20.6 µM

NS(=O)(=O)c1cc2c(cc1Cl)NC(C1C[C@H]3C=C[C@@H]1C3)NS2(=O)=O (stereo not given in full)
inactive: activity change, negative = inhibition [1] 4.88% | activity change, negative = inhibition [2] -20.1% | activity, negative = inhibition [3] -0.0433% | Potency [4] > 20.6 µM

Cn1nccc1C(=O)Nc1ccccc1C(=O)O
inactive: activity change, negative = inhibition [1] -2.42% | activity change, negative = inhibition [2] 5.13% | activity, negative = inhibition [3] 4.71% | Potency [4] > 20.6 µM

CCc1c(C(=O)O)[nH]c2ccc(Br)cc12
inactive: activity change, negative = inhibition [1] 8.39% | activity change, negative = inhibition [2] -22% | activity, negative = inhibition [3] -0.02% | Potency [4] > 20.6 µM

Cc1nc2c(o1)CCc1ccccc1C2O (stereo not given)
inactive: activity change, negative = inhibition [1] 8.51% | activity change, negative = inhibition [2] 3.41% | activity, negative = inhibition [3] 5.73% | Potency [4] > 20.6 µM

c1ccc(OCc2nn3c(C4CCCCC4)nnc3s2)cc1
inactive: activity change, negative = inhibition [1] -8.37% | activity change, negative = inhibition [2] 0.0415% | activity, negative = inhibition [3] 8.07% | Potency [4] > 20.6 µM

CC1(C)Cc2c(sc3[nH]c(=S)n(Cc4ccco4)c(=O)c23)CO1
inactive: activity change, negative = inhibition [1] -2.74% | activity change, negative = inhibition [2] -5.17% | activity, negative = inhibition [3] -8.92% | Potency [4] > 20.6 µM

CN(C)CCOC(=O)Cc1ccc(Cl)cc1
inactive: activity change, negative = inhibition [1] 12% | activity change, negative = inhibition [2] -7.05% | activity, negative = inhibition [3] -4.76% | Potency [4] > 20.6 µM

C=CCn1c(=S)[nH]c2ccccc2c1=O
inactive: activity change, negative = inhibition [1] -3% | activity change, negative = inhibition [2] 10.1% | activity, negative = inhibition [3] 4.87% | Potency [4] > 20.6 µM

CCOc1ccc(CSC(CC(=O)O)C(=O)O)cc1 (stereo not given)
inactive: activity change, negative = inhibition [1] -0.441% | activity change, negative = inhibition [2] -5.85% | activity, negative = inhibition [3] 11.1% | Potency [4] > 20.6 µM

N#C/C(C(=O)NCc1ccccc1)=C1\SC(CCO)C(=O)N1c1ccccc1 (stereo not given)
inactive: activity change, negative = inhibition [1] -9.75% | activity change, negative = inhibition [2] 10.3% | activity, negative = inhibition [3] -2.91% | Potency [4] > 20.6 µM

CCc1nc(SCc2cccnc2)c(C#N)cc1C
inactive: activity change, negative = inhibition [1] -8.39% | activity change, negative = inhibition [2] -24.2% | activity, negative = inhibition [3] 0.873% | Potency [4] > 20.6 µM

COc1ccc(-n2ncc3c(NCCCn4ccnc4)ncnc32)cc1
inactive: activity change, negative = inhibition [1] -7.88% | activity change, negative = inhibition [2] -15.7% | activity, negative = inhibition [3] -5.95% | Potency [4] > 20.6 µM

Nc1nnnn1/N=C/c1ccccn1
inactive: activity change, negative = inhibition [1] -1.28% | activity change, negative = inhibition [2] -4.47% | activity, negative = inhibition [3] -2.26% | Potency [4] > 20.6 µM

O=C(O)c1ccnc(C(=O)O)c1
inactive: activity change, negative = inhibition [1] 8.01% | activity change, negative = inhibition [2] 0.361% | activity, negative = inhibition [3] 10.5% | Potency [4] > 20.6 µM

CC(=O)C(=[N+]=[N-])C(=O)NCc1ccccc1
inactive: activity change, negative = inhibition [1] 7.12% | activity change, negative = inhibition [2] -14.9% | activity, negative = inhibition [3] 1.88% | Potency [4] > 20.6 µM

CN(CCOC(=O)c1ccc2c(c1)OCCO2)Cc1ccccc1
inactive: activity change, negative = inhibition [1] 17.7% | activity change, negative = inhibition [2] -3.33% | activity, negative = inhibition [3] -4.47% | Potency [4] > 20.6 µM
